According to PubChem BioAssay (EPA / NIEHS):
Records with an inconclusive call do not appear. Active and inactive are the calls of the source. How the source made its calls: active means hit-call score of the fitted dose curve at least 0.9, where 1 is the maximum; inconclusive means response in the unintended direction; inactive means score below 0.9.

target: human Vitamin D Receptor (VDR), VDR (gene 7421) (UniProt P11473); experiment: ATG_VDR_TRANS: Attagene TRANS-FACTORIAL HepG2 Assay for human Vitamin D Receptor (VDR) (AID 2283022)
Method: ATG_TRANS is a cell-based, multiplexed-readout assay that uses HepG2, a human liver cell line, with measurements taken at 24 hours after chemical dosing in a 24-well plate.ATG_VDR_TRANS is one of 30 assay component(s) measured or calculated from the ATG_TRANS assay. It is designed to make measurements of mRNA induction, a form of inducible reporter, as detected with fluorescence intensity signals by Reverse transcription polymerase chain reaction (RT-PCR) and Capillary electrophoresis technology.Data from the assay component ATG_VDR_TRANS was analyzed into 1 assay endpoint. This assay endpoint, ATG_VDR_TRANS, was analyzed in the positive analysis fitting direction relative to DMSO as the negative control and baseline of activity. Using a type of inducible reporter, measures of mRNA for gain-of-signal activity can be used to understand the reporter gene at the transcription factor-level as they relate to the gene VDR. Furthermore, this assay endpoint can be referred to as a primary readout, because this assay has produced multiple assay endpoints where this one serves a reporter gene function. To generalize the intended target to other relatable targets, this assay endpoint is annotated to the nuclear receptor intended target family, where the subfamily is non-steroidal.
Human liver HepG2 cells are transiently transfected with multiple reporter transcription units (MRTUs) in 6-well plates using FuGene 6 reagent (Roche; 3 ml FuGene/1 mg DNA). The MRTU constructs are regulated by a cis-regulating element (promoter). […] A major difference between the CIS and TRANS system is that in CIS activities of endogenous TFs are measured, whereas the TRANS assay evaluates changes in activities of exogenous, chimeric NR-Gal4 proteins. […] At the end of 24 hour incubation, total RNA was isolated using TriZol reagent (Invitrogen). The isolated RNA is then reverse-transcribed using oligo(dT) primer and Mo-MLV reverse transcriptase (Invitrogen) with DNAse I (Ambion) treatment for 30 min. The one-tenth of the produced cDNA was amplified by PCR using Taq DNA polymerase (Invitrogen) and two reporter sequence-specific primers. The PCR products were fluorescently labeled by primer extension with 6-arboxyfluorescein (6-FAM) 5'-labeled reporter sequence-specific primer (2 min at 95 C, 20 s at 68 C and 10 min at 72 C) and these products were digested with 5U of HpaI (New England Biolabs) for 2h at 37 C. The fragments were purified using Qiaquick PCR columns (Qiagen), analyzed on an ABI 3130xL genetic analyzer (Applied Biosystems) with peak positions identified by using a set of X-rhodamine (ROX)-labeled MapMarker1000 molecular weight standards (BioVentures). The raw capillary electrophoresis data was processed using Attagraph software (Attagene).

Sequence of human Vitamin D Receptor (VDR), VDR (gene 7421) (P11473 whole entry, looked up): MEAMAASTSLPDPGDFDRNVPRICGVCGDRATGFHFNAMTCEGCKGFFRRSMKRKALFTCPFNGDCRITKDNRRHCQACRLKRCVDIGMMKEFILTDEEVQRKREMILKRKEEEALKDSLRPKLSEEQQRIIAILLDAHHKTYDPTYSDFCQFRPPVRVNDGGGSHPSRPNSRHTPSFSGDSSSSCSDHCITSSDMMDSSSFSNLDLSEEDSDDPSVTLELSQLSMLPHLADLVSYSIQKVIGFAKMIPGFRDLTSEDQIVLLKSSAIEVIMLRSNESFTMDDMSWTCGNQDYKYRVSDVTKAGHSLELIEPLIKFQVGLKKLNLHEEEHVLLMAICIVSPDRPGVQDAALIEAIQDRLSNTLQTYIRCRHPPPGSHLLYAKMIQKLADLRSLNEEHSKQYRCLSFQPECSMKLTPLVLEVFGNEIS

Compound | outcome
OCCCC(F)(F)C(F)(F)C(F)(F)C(F)(F)C(F)(F)C(F)(F)C(F)(F)F | inactive
CC(C)(C)c1ccc(OC2CCCCC2O)cc1 (stereo not given) | inactive
O=C(O)C(F)(F)C(F)(F)C(F)(F)C(F)(F)C(F)(F)C(F)(F)C(F)(F)C(F)(F)C(F)(F)C(F)(F)C(F)(F)C(F)(F)F | inactive
FC(F)(F)C(F)(F)C(F)(F)CI | inactive
Cc1ccc(S(=O)(=O)OCC(F)(F)C(F)(F)C(F)(F)C(F)(F)C(F)(F)C(F)F)cc1 | inactive
CCCCCCCCC(F)(F)C(F)(F)C(F)(F)C(F)(F)C(F)(F)C(F)(F)F | inactive
CCCCCCC(C)OC(=O)CCCCC(=O)OC(C)CCCCCC (stereo not given) | inactive
CCCCCCS | inactive
CCCCCC=O | inactive
O=C(OCCOCCOCCOC(=O)c1ccccc1)c1ccccc1 | inactive
CC(=O)Nc1ccc(N=Nc2cc(C)ccc2O)cc1 | inactive
N=C(N)C(F)(F)C(F)(F)C(F)(F)C(F)(F)C(F)(F)C(F)(F)C(F)(F)F | inactive
C1COCCN1 | inactive
C#C[C@]1(O)CC[C@H]2[C@@H]3CCc4cc(OC)ccc4[C@H]3CC[C@@]21C | inactive
FC(F)(F)C(F)(F)C(F)(F)C(F)(F)CCI | inactive
C=CC(=O)OCC(F)(F)C(F)(F)C(F)(F)C(F)(F)C(F)(F)C(F)(F)C(F)(F)F | inactive
CC(C)=CCCC(C)CCOC(=O)C(C)C (stereo not given) | inactive
C(=C(c1ccccc1)c1ccccc1)c1ccccc1 | inactive
OCCCC(F)(F)C(F)(F)C(F)(F)F | inactive
C=CC(=O)OCC(F)(F)C(F)(F)C(F)(F)C(F)(F)COC(=O)C=C | inactive

Compound | outcome
CC/C=C\CCOC(C)=O | inactive
CNC(=S)NC | inactive
CCCCCCOC(=O)c1ccccc1 | inactive
CC(Cc1ccc(O)c(O)c1)C(C)Cc1ccc(O)c(O)c1 (stereo not given) | inactive
CC(CCl)OP(=O)(OC(C)CCl)OC(C)CCl (stereo not given) | inactive
CCc1ccc(C(c2ccc(CC)cc2)C(Cl)Cl)cc1 | inactive
O=S(=O)(O)c1ccc2ccccc2c1 | inactive
CCCCC(CC)COP(=O)(O)OCC(CC)CCCC (stereo not given) | inactive
NC(=O)C(F)(F)C(F)(F)C(F)(F)C(F)(F)F | inactive
Nc1cc(Cl)c(N)c(Cl)c1 | inactive
O=C(O)C(F)(F)C(F)(F)C(F)(F)F | inactive
Nc1ccc(Oc2cccc(Oc3ccc(N)cc3)c2)cc1 | inactive
O=S(=O)(OCC(F)F)C(F)(F)F | inactive
C=C(C)C(=O)OCC(F)(F)C(F)(F)C(F)(F)F | inactive
CCCCNc1ccccc1 | inactive
CCCCCCOC(=O)c1ccccc1O | inactive
FC(F)(F)C(F)(F)CNCC(F)(F)C(F)(F)F | inactive
O=C(O)C(F)(F)C(F)(F)C(F)F | inactive
COC(=O)CCC(F)(F)C(F)(F)C(F)(F)C(F)(F)F | inactive
OCC(F)(F)C(F)(F)C(F)(F)C(F)F | inactive
